In the library only some 2.4% were active in any assay of this set; here they are far more common.
AmpC nodet inh: blocks E. coli AmpC beta-lactamase in absence of detergent | P00811 | AmpC nitrocefin hydrolysis, absorbance 480 nm, no detergent | Potency, µM (highest dose often 28.7 µM), for inactives: top-dose activity change, negative = inhibition | 1.8% of 71,000 active | AID 585; also: % of control where 0% means no effect
Target sequence (P00811 whole entry, looked up): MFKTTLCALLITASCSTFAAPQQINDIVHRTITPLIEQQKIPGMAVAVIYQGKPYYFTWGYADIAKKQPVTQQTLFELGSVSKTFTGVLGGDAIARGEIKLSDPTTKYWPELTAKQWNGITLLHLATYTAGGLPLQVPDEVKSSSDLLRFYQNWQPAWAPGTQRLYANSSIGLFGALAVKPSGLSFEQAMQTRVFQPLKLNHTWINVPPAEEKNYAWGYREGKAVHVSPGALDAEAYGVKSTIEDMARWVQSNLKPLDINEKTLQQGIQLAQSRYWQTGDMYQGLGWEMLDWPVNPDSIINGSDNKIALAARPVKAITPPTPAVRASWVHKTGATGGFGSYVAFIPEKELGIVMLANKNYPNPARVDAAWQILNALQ
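AmpC in 20 mM phosphate buffer pH 7.0 was preincubated 15 min at room temperature with compounds. Nitrocefin (800 uM stock) was then added and hydrolysis followed at 480 nm every 20 s for 4 min.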
AmpC det inh: inhibitors of E. coli AmpC beta-lactamase with detergent; purified AmpC, nitrocefin hydrolysis with detergent; Potency, µM (titrated, usually from 28.7 µM), for the others: at the highest dose activity change, negative = inhibition; 0.09% of 71,000 active; active = well fitted curve in the direction sought with a large enough effect; inconclusive = small, poorly fitted or top-dose-only effect; also: % is scaled to controls: 0 for no effect and ±100 for the full control effect
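E. coli AmpC (5.3 nM) in 20 mM phosphate pH 7.0 with 0.01% Triton X-100, preincubated 15 min RT with compound; nitrocefin (2 uL of 800 uM stock) hydrolysis followed by 480 nm absorbance every 20 s over 4 min.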
SmPrx2 inh: blocks S. mansoni peroxiredoxin 2 enzymatic activity. Potency, µM. S. mansoni Prx2 activity coupled to TGR/GSH (TGR is thioredoxin glutathione reductase), NADPH fluorescence loss, qHTS. 0.07% of 65,000 active
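Prx2 activity was followed as the loss of NADPH fluorescence (ex 365/em 450 nm), read every 30 sec for 8 min after H2O2 start. The enzyme mix (50 nM Prx2, 25 nM TGR, GSH, NADPH; pH 7.4 phosphate buffer) was incubated with compound for 15 min at room temperature first.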
Anthrax LT inh: blocks cellular internalization of anthrax lethal toxin; Cells, anthrax lethal toxin internalization, FRET ratio (460/530); Potency, µM (highest dose often 40 µM), for the others: top-dose activity change, negative = inhibition, usual class: inhibitors; 0.67% of 70,000 active; AID 912; also: % is scaled to controls: 0 for no effect and ±100 for the full control effect; nearly all actives have a fitted effect of over 50% in size
* = called active by the depositor; ? = inconclusive; . = not tested or not shown; ! = not confirmed by another sample; [ ] = another dose, or the depositor's remark. Unless noted, calls follow the shape of the full dose curve. Potency is read from the fitted curve at half-maximal effect.

SMILES	AmpC nodet inh	AmpC det inh	SmPrx2 inh	Anthrax LT inh
COc1ccc(NC(=O)c2cc(CC(C)C)on2)cc1OC	4µM*[single pt active]	12%	>57	-5%
CC(C)(N)CO[C@H]1C[C@H]2CC[C@@]1(C)C2(C)C	-8%[5.75 µM]	-1%[5.75 µM]	>57	-10%[8 µM]
FC(F)(F)c1ccccc1Cl	-8%	11%	.	-2%
CC(=O)N1CCN(c2ccc(NC(=O)c3ccc(C(C)(C)C)cc3)cc2)CC1	123%	7%	>57	10µM*
COCCNc1ncnc2ccc(-c3ccccc3C(F)(F)F)cc12	68%	9%	.	-12%
Cc1nn2cc(-c3ccc(-c4ccccc4)cc3)nc2s1	13µM*	-3%	>57	1%
COc1ccccc1CN1CC2(CCN(C(=O)c3cc(C(F)(F)F)cc(C(F)(F)F)c3)CC2)C1	39%	-2%	>57	?
CN1CCN(c2ncc3nc(-c4cc(F)cc(F)c4)c(=O)n(-c4ccccc4)c3n2)CC1	156%	0%	>57	?
O=c1oc2c(O)c(O)cc3c(=O)oc4c(O)c(O)cc1c4c23	7.9µM*	?	>57	?
CC(=O)c1ccc(NC(=O)c2cc(CC(C)C)on2)cc1	4µM*[single pt active]	11%	>57	-16%
O=C(CCCCn1c(=O)[nH]c2ccccc2c1=O)NC1CCN(Cc2ccccc2)CC1	3.2µM*[single pt active]	15%	>57	-14%
Cc1cc(=O)oc2c1ccc1oc(/C(=N/O)c3ccccc3)c(C)c12	-11%	1%	.	10µM*
O=C(O)CCCCn1ccc(=O)[nH]c1=O	-1%[5.75 µM]	-1%[5.75 µM]	>57	-7%[8 µM]
CC(=O)N1CCC2(CC1)CN(C(=O)Nc1cccc(C#N)c1)C2	8%	-1%	>57	1%
Cc1ccc(NC(=O)CSc2nnc(Cn3c(=O)sc4ccccc43)n2C)cc1	23%	14%	>57	-9%
CN1CCN(CCNC(=O)c2cc3c(=O)n(C)c4ccccc4c3n2C)CC1	4µM*[single pt active]	12%	>57	?
COc1ccc2c(c1)-c1nc(NC(=O)c3ccco3)sc1CC2	44%	-4%	>57	-23%
Cc1ccccc1OCc1nc(-c2ccc(NC(=O)c3ccc4c(c3)OCO4)cc2)no1	13µM*	-2%	>57	-8%
Cc1n[nH]c(C)c1S(=O)(=O)N(CC(=O)Nc1ccc2c(c1)OCCO2)c1ccc(C(C)C)cc1	31%	2%	>57	16µM*
CCN(CC)c1ccc(NC(=O)c2ccc(Br)o2)cc1	-6%	-4%	.	13µM*
CCn1c2ccccc2c2nnc(SCN3C(=O)c4ccccc4C3=O)nc21	-2%	-3%	.	-16%
CC(=O)Cc1nsc(NC(=O)c2cc(-c3cccc(C(F)(F)F)c3)oc2C)n1	16µM*[single pt active]	-3%	>57	-14%
COc1ccc2c(c1)OC13CCN(C)CC1C2C(C(=O)c1ccc(F)cc1)C(=O)N3 (stereo not given)	4µM*[single pt active]	16%	>57	-18%
CN(c1ccccc1)S(=O)(=O)c1ccc(C(=O)Nc2nnc(-c3ccc(F)cc3)o2)cc1	10µM*	-8%	>57	0%
Cn1nnnc1SCC1=C(C(=O)O)N2C(=O)[C@@H](NC(=O)[C@@H](O)c3ccccc3)[C@@H]2SC1	-18%[12.8 µM]	-3%[12.8 µM]	>57	0%[3.58 µM]
SMILES	AmpC nodet inh	AmpC det inh	SmPrx2 inh	Anthrax LT inh
Cc1onc(-c2ccccc2)c1C(=O)Nc1ccc2c(c1)OCO2	-6%	4%	.	-13%
COc1cc2c(cc1OC)[C@]13CC[N@+]4(C)CC5=CCO[C@H]6CC(=O)N2[C@@H]1[C@@H]6[C@@H]5C[C@]34O	2%[5.75 µM]	-2%[5.75 µM]	>57	1%[8 µM]
O=[N+]([O-])c1ccc2c(c1)S(=O)c1ccccc1-2 (stereo not given)	1%[5.75 µM]	-6%[5.75 µM]	>57	3%[8 µM]
CC(=O)Nc1cccc(NC(=O)CSc2nnnn2Cc2ccccc2)c1	-6%	-1%	>57	-12%
COc1ccc(OC)c(NC(=O)C2COc3ccccc3O2)c1 (stereo not given)	8%	10%	.	13µM*
O=c1cc(-c2ccc(O)cc2)oc2cc(O)cc(O)c12	4µM*!	6%	>57	-17%
O=C(NCc1ccc2c(c1)OCO2)c1cccc2c1C(=O)N(C1CCCCC1)C2	2.5µM*[single pt active]	14%	>57	2%
C=C1CC[C@@H]2[C@](C)(CC[C@@H](O)[C@]2(C)CO)[C@@H]1C/C=C1/C(=O)OC[C@H]1O	3%	12%	>57	?
CC(C)C(NS(=O)(=O)c1ccc2c(c1)oc(=O)n2C)C(=O)N1CCN(C2CCCCC2)CC1 (stereo not given)	17%	5%	>57	6%
Clc1ccc(Nc2ncnc3c2cnn3-c2ccccc2)cc1	-4%	6%	>57	10µM*
Cc1ccc(C(=N)c2ccccc2Cc2cccc3ccccc23)c2ccccc12	2%[5.75 µM]	-2%[5.75 µM]	>57	2.5µM*
C[C@@H](C(=O)O)c1ccc(C[C@@H]2CCCC2=O)cc1	6%	-3%	>57	-8%
[O-][n+]1c(CN2CCCCC2)nc2cccc3c2c1-c1ccccc1-3	-17%[5.75 µM]	-3%[5.75 µM]	>57	?
CCOC(=O)c1c(NC(=O)c2ccc(Br)o2)sc(C)c1CC	8%	6%	.	5µM*
N#C/C(=C\c1ccc(O)c(O)c1)C(N)=S	-20%	-1%	?	25µM*!
CC(C)N(CCCNC(=O)CC1Oc2ccccc2NC1=O)Cc1ccccc1 (stereo not given)	4µM*[single pt active]	12%	>57	-14%
CCN1CCN(Cc2ccc(NC(=O)Nc3ccccc3OC)cc2)CC1	4µM*[single pt active]	19%	>57	?
O=C(Nc1ccccc1)c1ccccc1O	-10%	2%	>57	-13%
COc1ccc(OC2C(O)COC2/C=C/C#Cc2ccccc2)cc1 (stereo not given)	.	.	.	-5%[8 µM]
O=Cc1ccsc1B(O)O	.	.	.	0%
COC(=O)C1=C(C)Nc2ccc(C)cc2S1	4µM*[single pt active]	12%	>57	-17%
CS(=O)(=O)c1nc(-c2ccco2)cc(C(F)(F)F)n1	-6%	13%	>57	10µM*
Cc1ccc(-c2noc(CN3C(C)CCCC3C)n2)cc1 (stereo not given)	4µM*[single pt active]	12%	>57	-12%
Cn1cc(-c2nc3cnc(N4CCNCC4)nc3n(C)c2=O)c2ccccc21	60%	1%	>57	?
COc1cccc(-c2nccc(NCCc3c[nH]c4ccc(OC)cc34)n2)c1	-8%	2%	>57	13µM*
COC(=O)[C@@H]1O[C@@H](SCCN)[C@@H](O)[C@H](O)[C@H]1O	2%[5.75 µM]	-1%[5.75 µM]	>57	-5%[8 µM]
COc1cc(NC2c3ccccc3C(=O)N2c2ccc(C)cn2)cc(OC)c1OC (stereo not given)	76%	13%	>57	6%
